This is a sample that favours compounds with a hit; in the whole collection about 10% have one here.
GLS inh = blocks human kidney-isoform glutaminase activity. hit rate 0.21% among 410,000. O94925. Potency, µM (doses to about 45.5 µM), for inactives: at the highest dose activity change, negative = inhibition, actives largely listed as inhibitors. GLS enzymatic activity, qHTS titration; also: % is scaled to controls: 0 for no effect and ±100 for the full control effect
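Read-out is an Amplex red fluorescence increase coupled through glutamate oxidase and HRP, measured before and after 30 min room-temperature incubation. hKGA is in 45 mM KH2PO4 (pH 8.2) with 0.02% Tween-20; glutamine added as 1mM solution.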
BAZ2B block = inhibitors of human BAZ2B bromodomain | AlphaScreen BAZ2B-H3K14Ac peptide displacement | Potency, µM (highest dose often 114 µM), inactives show at the highest dose activity change, negative = inhibition, hits mostly inhibitors | hit rate 4.4% among 360,000 | AID 504333; also: % is scaled to controls: 0 for no effect and ±100 for the full control effect; nearly all actives have a fitted effect of over 60% in size
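Inhibition is scored as reduced AlphaScreen emission. The BAZ2B/b-H3(5-23)K14Ac complex (50 nM each) in PBS pH 7.4, 0.01% Tween-20 meets compound (up to 110 uM) for 30 min at RT before bead addition.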
JMJD2A Tudor = JMJD2A Tudor domain (human) inhibition; O75164; AlphaScreen JMJD2A-Tudor / H3K4me3 peptide binding; Potency, µM (titrated, usually from 114 µM), for inactives: at the top dose activity change, negative = inhibition, hits mostly inhibitors; hit rate 4.4% among 390,000; also: % is scaled to controls: 0 for no effect and ±100 for the full control effect; nearly all actives have a fitted effect of over 50% in size
HP1b chromo inh = inhibitors of HP1-beta chromodomain binding to methylated histone tails; AlphaScreen HP1-beta / biotin-H3K9me3 peptide binding; Potency, µM (titrated, usually from 114 µM), for the others: top-dose activity change, negative = inhibition, actives largely listed as inhibitors; hit rate 0.56% among 390,000; also: nearly all actives have a fitted effect of over 70% in size
Target sequence (P83916 whole entry, looked up): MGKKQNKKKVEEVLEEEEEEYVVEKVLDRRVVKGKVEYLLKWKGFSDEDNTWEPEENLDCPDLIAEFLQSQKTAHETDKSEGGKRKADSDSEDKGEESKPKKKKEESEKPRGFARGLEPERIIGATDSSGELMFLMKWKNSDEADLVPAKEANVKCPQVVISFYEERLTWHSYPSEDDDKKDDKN
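HP1-beta protein (50 nM final) preincubated 30 min at room temperature with biotinylated H3(1-18)K9me3 peptide (50 nM) in PBS pH 7.4, 0.01% Tween-20, then compound added for 30 min. AlphaScreen streptavidin donor/nickel chelate acceptor beads (10 ug/mL final), 30 min dark, luminescence read.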
G9a block = G9a (human) methyltransferase inhibition | G9a H3K9 monomethylation, AlphaScreen, 2 h | hit rate 8.8% among 350,000 | Potency, µM (top dose mostly 102 µM), for inactives: at the highest dose activity, negative = inhibition, most hits filed as inhibitors; also: % is scaled to controls: 0 for no effect and ±100 for the full control effect; nearly all actives have a fitted effect of over 75% in size
Target sequence (Q96KQ7 913-1193 limits assumed): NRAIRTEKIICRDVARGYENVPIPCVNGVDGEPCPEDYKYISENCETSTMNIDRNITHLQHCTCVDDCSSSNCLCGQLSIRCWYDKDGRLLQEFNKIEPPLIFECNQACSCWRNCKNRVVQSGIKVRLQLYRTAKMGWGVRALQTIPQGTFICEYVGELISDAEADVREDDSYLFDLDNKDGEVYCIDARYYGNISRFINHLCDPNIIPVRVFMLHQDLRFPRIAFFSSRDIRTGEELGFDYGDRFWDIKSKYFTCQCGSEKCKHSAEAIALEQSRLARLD
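Quantitative HTS format: methyltransferase activity on a biotin-tagged H3K9 peptide is measured by AlphaScreen, using a rabbit anti-monomethyl-H3K9 antibody with streptavidin donor and anti-IgG acceptor beads. Final levels are 20 nM enzyme, 500 nM peptide, 20 uM SAM; 2 h RT.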
The depositor's hits bear a star; ? = inconclusive; . = no result shown; [ ] = remark or other dose. Calls follow the shape of the dose curve; as a rule, active = well fitted curve in the direction sought with a large enough effect; inconclusive = small, poorly fitted or top-dose-only effect, or another doubt; inactive = no such curve, though single readings can be large; an effect the other way counts as inactive or inconclusive. Potency is read from the fitted curve at half-maximal effect.

SMILES	GLS inh	BAZ2B block	JMJD2A Tudor	HP1b chromo inh	G9a block
COc1ccc(-c2nc(=S)c3c(n2Cc2cccnc2)CC(C)(C)OC3)cc1	6.4%	-16.5%	-18.1%	7.0%	-5.1%
Cc1c(C(=O)N/N=C/c2ccncc2)nnn1-c1nonc1N	-2.3%	11.5%	2.0%	22.2%	-24.7%
O=C(CN1C(=O)NC2(CCCC2)C1=O)NCc1ccc(Cl)cc1	10.9%	.	-12.3%	18.9%	.
Cc1cc(C)c2[nH]c(=O)c(C(c3nnnn3CC3CCCO3)N3CCCC(C)C3)cc2c1 (centres undefined)	2.7%	-6.1%	-31.0%	-4.5%	17.8µM*
CCOCCCNCc1ccc(Cl)cc1	6.3%	70.8µM*	1.12µM*	?	11.2µM*
Cc1ccc(CSc2nc3cccnc3n2Cc2nc(-c3ccccc3F)oc2C)cc1	2.6%	-10.3%	-31.4%	28.2%	?
O=C(OCc1ccccc1)N1Cc2ccnnc2CC1c1ccccc1Br (centres undefined)	-2.0%	.	.	.	.
C#CCOCCOCCOCCNc1nc(N2CCN(C(=O)[C@H](CCCN=C(N)N)n3cc(C(N)[C@@H](C)CC)nn3)CC2)nc(N2CCN(C(=O)[C@H](CC(N)=O)n3cc([C@@H](N)C(C)C)nn3)CC2)n1 (some centres undefined)	9.8%	.	79.4µM*	15.5%	.
O=c1oc2ccc(F)cc2cc1-c1nc(-c2cccs2)no1	-11.4%	-15.0%	-18.3%	23.2%	-1.2%[59 µM]
CC(NCCCOc1cccc2ccccc12)c1ccccc1 (centres undefined)	0.5%	?	22.4µM*	?	11.2µM*
CCCCSc1nnc2c(n1)OC(C(=O)c1ccccc1)Nc1ccccc1-2 (centres undefined)	.	?	.	.	7.08µM*
COCCNc1cc(-c2ccccc2C)ncn1	.	.	.	.	2.1%[0.501 µM]
COc1ccc(OCc2cn(CC(=O)c3ccc(O)cc3)nn2)cc1	4.3%	.	-32.4%	8.0%	.
CC1(C)O[C@H]2[C@@H](O1)[C@@H](C(=O)Nc1ccc(F)c(F)c1)O[C@@H]1OC(C)(C)O[C@@H]12	-6.4%	4.6%	-17.4%	8.3%	5.7%[59 µM]
CC(C)C(C=Cc1ccccc1)=NNS(=O)(=O)c1ccccc1	-1.9%	.	.	.	.
CC(C)Oc1ccccc1/C=N/Nc1ccccc1[N+](=O)[O-]	8.7%	5.62µM*	14.1µM*	?	3.55µM*
Cc1ccc(C2=NN(CC(=O)NCCc3ccccc3)C(=O)CC2)cc1	5.6%	-10.1%	-20.8%	-9.4%	-9.7%[59 µM]
COc1ccc2[nH]c3c(c2c1)[C@@H]1CCN2C(=O)CCC[C@H](C3)[C@H]12	-2.2%	?	-22.2%	11.4%	31.6µM*
C=CCn1c(-c2sc3nc(C)cc(C)c3c2N)n[nH]c1=S	-28.4%	-16.6%	39.8µM*	51.7%	7.94µM*
C[C@H](N)CCCC(C)(C)O	.	.	.	.	13.0%[21.5 µM]
O=[N+]([O-])c1ccccc1N/N=C1\CC2CC=CC12 (centres undefined)	-1.9%	12.6µM*	39.8µM*	17.8µM*	11.2µM*
COC(=O)C1CCN(C(=O)COC(=O)C2CCN(S(=O)(=O)c3c(Cl)cccc3Cl)CC2)CC1	3.4%	1.3%	-21.4%	-2.9%	?
Fc1ccc(Nc2nc(SCc3cccc(F)c3)nc3ccccc23)cc1	1.4%	28.7%	24.0%	69.4%	33.1%[59 µM]
Cn1c(SCC(=O)NNC(=S)Nc2ccccc2)nnc1-c1ccncc1	.	24.0%	.	.	70.8µM*
COCCCNCC(=O)c1c(N)n(Cc2ccccc2)c(=O)n(C)c1=O	4.4%	?	79.4µM*	-15.9%	?
CCCN(CC(=O)Nc1ccccc1OC)Cc1c(O)ccc2ccccc12	-23.9%	?	56.2µM*	?	3.55µM*
Cn1c(N)c(C(=O)CN2CCc3ccccc3C2)c(=O)n(C)c1=O	-0.1%	-11.6%	3.4%	31.1%	8.91µM*
COC(=O)c1nn(-c2ccc(C)cc2)c2nnc(Cc3ccccc3)c(=O)n12	-1.4%	0.3%	0.0%	41.1%	17.8µM*
Fc1cccc(Cl)c1CSc1nnc2ccccn12	-12.2%	-5.3%	0.3%	18.9%	23.4%

Bioassay records as filed in PubChem BioAssay.
